In the supplement of paper PMC11026393:

System: SH-SY5Y
Test: difference in mean normalized H2B-mRuby nuclear fluorescence intensity relative to DMSO control (normalized intensity difference (DMSO = 0)); higher = stronger increase in transgene reporter fluorescence
Conditions: 24 h
Description: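 Cancer cell lines stably expressing H2B-mRuby2 from a lentiviral PGK promoter were treated with each drug for 24 h and imaged on a Leica DMI8 (ex 541-551 / em 565-605 nm). Nuclei were segmented in CellProfiler. The value is the difference in mean per-nucleus normalized H2B-mRuby intensity versus DMSO-treated cells (about 3 repeats x 4 fields). Doxorubicin is itself fluorescent. Dasatinib is in nM.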

Compound `Nc1ncn([C@@H]2O[C@H](CO)[C@@H](O)[C@H]2O)c(=O)n1` (concentration unit: uM) has a difference (concentration: 1) of 0.0451, a difference (concentration: 2.5) of 0.0373 and a difference (concentration: 5) of 0.0486. It also gave a difference (concentration: 10) of 0.0991 and a difference (concentration: 20) of 0.0901.

`COc1cc([C@@H]2c3cc4c(cc3[C@@H](O[C@@H]3O[C@@H]5CO[C@@H](C)O[C@H]5[C@H](O)[C@H]3O)[C@H]3COC(=O)[C@H]23)OCO4)cc(OC)c1O` (concentration unit: uM) gave a difference (concentration: 1) of 0.0162, a difference (concentration: 2.5) of 0.042 and a difference (concentration: 5) of 0.0775. For the same compound, the difference (concentration: 10) was 0.0738 and the difference (concentration: 20) was 0.0983.

`COc1cc2ncnc(Nc3ccc(F)c(Cl)c3)c2cc1OCCCN1CCOCC1` (concentration unit: uM) showed a difference (concentration: 1) of 0.0355, a difference (concentration: 2.5) of 0.0288 and a difference (concentration: 5) of 0.0297. The difference (concentration: 10) was 0.0546 and the difference (concentration: 20) was 0.086.

With `Cc1[nH]c2ccccc2c1CCNCc1ccc(/C=C/C(=O)NO)cc1` (concentration unit: nM) the difference (concentration: 10) was 0.13, the difference (concentration: 50) was 0.783 and the difference (concentration: 100) was 1.09. The difference (concentration: 250) was 1.19 and the difference (concentration: 500) was 1.16.

Compound `COc1cccc2c1C(=O)c1c(O)c3c(c(O)c1C2=O)C[C@@](O)(C(=O)CO)C[C@@H]3O[C@H]1C[C@H](N)[C@H](O)[C@H](C)O1` (concentration unit: nM) has a difference (concentration: 25) of -0.0232, a difference (concentration: 100) of 0.0095 and a difference (concentration: 250) of 0.0862. It also gave a difference (concentration: 1000) of 0.155 and a difference (concentration: 2500) of 0.202.

Compound `Cc1nc(Nc2ncc(C(=O)Nc3c(C)cccc3Cl)s2)cc(N2CCN(CCO)CC2)n1` (concentration unit: nM) has a difference (concentration: 25) of 0.0391, a difference (concentration: 100) of 0.111 and a difference (concentration: 250) of 0.137. The difference (concentration: 1000) was 0.178 and the difference (concentration: 2500) was 0.156.
